Reference: PubChem BioAssay AID1159580 (chemical genetic matrix, 2015)
Values joined by “and” are separate entries in the source; they are usually repeats but may differ in a detail not shown here. Identical values can stand only once. Among all 5,500 compounds or so, about 2,000 (36%) were called active. Not shown: some 18% with an inconclusive outcome. Cut-off read from the data, not from the text of the source: active = normalized growth mostly below about 0.91 (no sharp cut-off); inconclusive = no clear call, values can overlap the other calls; inactive = mostly above about 0.92. The list shows a part of the results.

Assay: chemical genetic growth profiling, strain panel (AID 1159580);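 note: tested at 20 µM; growth read once vehicle control cultures reached saturation at 30 °C; 1 = growth at the plate median or of vehicle wells; lower values mean less growth of the strain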
Conditions: S. cerevisiae deletion strains, growth OD

Measured: normalized growth

COc1ccc2c3c([nH]c2c1)C(C)=NCC3
inactive: locus YAL013W, strain DEP1, active compounds read low 1.01 | locus YAL021C, strain ccr4, active compounds read low 0.997 | locus YAL026C, strain drs2, active compounds read low 1.02 | locus YAL030W, strain snc1, active compounds read low 1.01 | locus YBL061C, strain skt5, active compounds read low 1.01 | locus YBR009C, strain hhf1, active compounds read low 0.989 | locus YBR021W, strain FUR4, active compounds read low 1.01 | locus YBR023C, strain chs3, active compounds read low 0.999 | locus YBR171W, strain sec66, active compounds read low 1.01 | locus YBR229C, strain ROT2, active compounds read low 1 | locus YBR231C, strain swc5, active compounds read low 0.997 | locus YBR279W, strain paf1, active compounds read low 1.01 | locus YCL016C, strain dcc1, active compounds read low 1 | locus YCL029C, strain bik1, active compounds read low 0.984 | locus YCL069W, strain vba3, active compounds read low 1.01 | locus YCR088W, strain abp1, active compounds read low 1.01 | locus YDL005C, strain med2, active compounds read low 0.99 | locus YDL035C, strain GPR1, active compounds read low 1.02 | locus YDL040C, strain nat1, active compounds read low 0.986 | locus YDL074C, strain BRE1, active compounds read low 1 | locus YDL101C, strain DUN1, active compounds read low 1.01 | locus YDL134C, strain PPH21, active compounds read low 1 | locus YDL185W, strain tfp1, active compounds read low 0.975 | locus YDL192W, strain arf1, active compounds read low 0.993 | locus YDR001C, strain nth1, active compounds read low 1.02 | locus YDR069C, strain doa4, active compounds read low 0.992 | locus YDR101C, strain arx1, active compounds read low 0.986 | locus YDR137W, strain rgp1, active compounds read low 1.01 | locus YDR150W, strain NUM1, active compounds read low 1.01 | locus YDR159W, strain sac3, active compounds read low 1 | locus YDR162C, strain NBP2, active compounds read low 1 | locus YDR195W, strain ref2 0.954 | locus YDR297W, strain sur2, active compounds read low 0.991 | locus YDR318W, strain mcm21, active compounds read low 0.983 | locus YDR334W, strain swr1, active compounds read low 1.01 | locus YDR335W, strain msn5, active compounds read low 1.01 | locus YDR388W, active compounds read low 0.983 | locus YDR392W, strain spt3, active compounds read low 1.01 | locus YDR502C, strain sam2, active compounds read low 0.989 | locus YEL003W, strain gim4, active compounds read low 1 | locus YEL037C, strain rad23, active compounds read low 1 | locus YEL061C, strain CIN8 (second series), active compounds read low 1.03 | locus YEL061C, strain CIN8, active compounds read low 1.01 | locus YER015W, strain faa2, active compounds read low 0.988 | locus YER016W, strain bim1, active compounds read low 1 | locus YER110C, active compounds read low 0.981 | locus YER111C, strain swi4, active compounds read low 0.993 | locus YER155C, strain BEM2 (second series), active compounds read low 0.98 | locus YER155C, strain BEM2, active compounds read low 1.01 | locus YER167W, strain BCK2, active compounds read low 1.01 | locus YFR010W, strain ubp6, active compounds read low 0.999 | locus YGL078C, strain dbp3, active compounds read low 0.987 | locus YGL086W, strain mad1, active compounds read low 0.991 | locus YGL167C, strain pmr1, active compounds read low 0.993 | locus YGL173C, strain kem1, active compounds read low 0.984 | locus YGL227W, strain vid30, active compounds read low 1 | locus YGL240W, strain doc1, active compounds read low 1.01 | locus YGL248W, strain PDE1, active compounds read low 1 | locus YGL253W, strain hxk2, active compounds read low 1.03 | locus YGR078C, strain PAC10, active compounds read low 1 | locus YGR135W, strain pre9, active compounds read low 0.988 | locus YGR229C, strain SMI1, active compounds read low 1.03 | locus YGR252W, strain gcn5, active compounds read low 0.963 | locus YHR013C, strain ard1, active compounds read low 0.948 | locus YHR027C, strain rpn1, active compounds read low 1.01 | locus YHR030C, strain SLT2, active compounds read low 1.01 and 0.978 | locus YHR079C, strain IRE1 (second series), active compounds read low 0.992 | locus YHR079C, strain IRE1, active compounds read low 1 | locus YHR094C, strain hxt1, active compounds read low 0.991 | locus YHR129C, strain ARP1, active compounds read low 0.999 | locus YHR142W, strain chs7, active compounds read low 1.01 | locus YHR200W, strain rpn10, active compounds read low 0.982 | locus YIL066C, strain RNR3, active compounds read low 1.01 | locus YIL073C, strain SPO22, active compounds read low 1.03 | locus YIL125W, strain kgd1, active compounds read low 0.988 | locus YIR030C, strain dcg1, active compounds read low 0.988 | locus YJL092W, strain hpr5, active compounds read low 1.02 | locus YJL095W, strain BCK1 (second series), active compounds read low 1 | locus YJL095W, strain BCK1, active compounds read low 1.02 and 0.991 | locus YJL115W, strain asf1, active compounds read low 0.994 | locus YJL129C, strain trk1, active compounds read low 1.02 | locus YJL134W, strain LCB3, active compounds read low 1 | locus YJL154C, strain vps35, active compounds read low 1 | locus YJL164C, strain tpk1, active compounds read low 1 | locus YJL166W, strain qcr8, active compounds read low 1 | locus YJL168C, strain set2, active compounds read low 0.986 | locus YJL187C, strain SWE1 (second series), active compounds read low 1.01 | locus YJL187C, strain SWE1, active compounds read low 0.993 | locus YJR043C, strain POL32, active compounds read low 0.982 | locus YJR066W, strain TOR1, active compounds read low 0.929 | locus YJR075W, strain HOC1, active compounds read low 1.01
